Assay results taken from the supplement of paper PMC10849652.
About 7,900 targets were measured; listed, in parts, are those with a hit and a random draw of the rest. About 0.6% of all pairs of compound and target were hits.

Experiments:
Experiment in all cases: log2 fold change, soluble protein after heating vs DMSO (PISA); higher = thermal stabilisation; K562 cells, 10 uM, 30 min; active = over 0.2 and 3.5 SD of the protein, either way, in both replicates (recomputed)
IRAK-1-4 Inhibitor I = compound: C1COCCN1CCN2C3=CC=CC=C3N=C2NC(=O)C4=CC(=CC=C4)[N+](=O)[O-] [IRAK-1-4 Inhibitor I]
Procedure, shortened: (§1)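 K562 cells at 2×10^6 cells/mL were exposed to 10 μM compound for 30 min, then aliquots were heated for 3 min across 48°C-58°C, pooled, and extracted in PBS containing 0.5% NP-40 at 4°C. The supernatant after 21,000xg for 90 min was taken as soluble protein and measured by TMTpro 16plex LC-MS/MS with channel sums equalised. Thermal stability is reported relative to control samples, with values from duplicates. Fold changes are given on a log2 scale.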

[1] = compound: CC(=O)c1cnc2ccc(-c3cc(Cl)c(O)c(Cl)c3)nc2c1N[C@H]1CC[C@H](CN(C)C)CC1
Procedure, shortened: as §1

ralimetinib = compound: CC(C)(C)Cn1c(N)nc2ccc(-c3[nH]c(C(C)(C)C)nc3-c3ccc(F)cc3)nc21 [ralimetinib]
Procedure, shortened: as §1

[2] = compound: CC(C)(O)CC(=O)NCCn1ccc2ncnc(Nc3ccc(Oc4cccc(C(F)(F)F)c4)c(Cl)c3)c21
Procedure, shortened: as §1

[3] = compound: CC(C)C[C@@H](C=O)NC(=O)[C@H](CC(C)C)NC(=O)[C@H](CC(C)C)NC(=O)OCc1ccccc1
Procedure, shortened: as §1

pinometostat = compound: CC(C)N(C[C@H]1O[C@@H](n2cnc3c(N)ncnc32)[C@H](O)[C@@H]1O)[C@H]1C[C@@H](CCc2nc3cc(C(C)(C)C)ccc3[nH]2)C1 [pinometostat]
Procedure, shortened: as §1

[4] = compound: CC1=C(C2=C(C=C1)C(=O)C3=CC=CC=C3N2CCCN)C
Procedure, shortened: as §1

[5] = compound: CC1=C(C=C(C=C1)NC(=O)C2=CC(=CC=C2)C(C)(C)C#N)NC3=CC4=C(C=C3)N=CN(C4=O)C
Procedure, shortened: as §1

[6] = compound: CC1=C(C=C(C=C1)NC(=O)C2=CC(=CC=C2)N(C)C)NC(=O)C3=CC=C(C=C3)O
Procedure, shortened: as §1

[7] = compound: CC1=CC=C(C=C1)SC2=C3C=C(SC3=CN=C2)C(=O)N
Procedure, shortened: as §1

[8] = compound: CC1=NC(=CC=C1)C2=C(N=C(N2)C(C)(C)C)C3=CC4=NC=CN=C4C=C3
Procedure, shortened: as §1

Nexturastat A = compound: CCCCN(Cc1ccc(C(=O)NO)cc1)C(=O)Nc1ccccc1 [Nexturastat A]
Procedure, shortened: as §1

vemurafenib = compound: CCCS(=O)(=O)Nc1ccc(F)c(C(=O)c2c[nH]c3ncc(-c4ccc(Cl)cc4)cc23)c1F [vemurafenib]
Procedure, shortened: as §1

[9] = compound: CCCS(=O)(=O)Nc1ccc(F)c(C(=O)c2c[nH]c3ncc(Cl)cc23)c1F
Procedure, shortened: as §1

[10] = compound: CC(C)C1=C2N=C(C=C(N2N=C1)NCC3=CC=CC=C3)NCCCCCCN
Procedure, shortened: as §1

[11] = compound: CCCc1cc(C)[nH]c(=O)c1CNC(=O)c1cc(-c2ccnc(N3CCN(C)CC3)c2)cc2c1cnn2C(C)C
Procedure, shortened: as §1

givinostat = compound: CCN(CC)Cc1ccc2cc(COC(=O)Nc3ccc(C(=O)NO)cc3)ccc2c1 [givinostat]
Procedure, shortened: as §1

[12] = compound: CC1=C(C(CC(=O)N1)C2=CC=C(C=C2)C(F)(F)F)C(=O)NC3=C(C=C4C(=C3)C=NN4)F
Procedure, shortened: as §1

ibrutinib = compound: C=CC(=O)N1CCC[C@@H](n2nc(-c3ccc(Oc4ccccc4)cc3)c3c(N)ncnc32)C1 [ibrutinib]
Procedure, shortened: as §1

barasertib = compound: CCN(CCCOc1ccc2c(Nc3cc(CC(=O)Nc4cccc(F)c4)[nH]n3)ncnc2c1)CCOP(=O)(O)O [barasertib]
Procedure, shortened: as §1

Measured: log2 fold change

DCP2 (UniProt Q8IU60)
inactive: IRAK-1-4 Inhibitor I -0.372 | [1] -0.265 | ralimetinib 0.105 | [2] 0.147 | [3] 0.185 | pinometostat 0.038 | [4] -0.111 | [5] -0.134 | [6] -0.006 | [7] 0.016 | [8] -0.089 | Nexturastat A 0.174 | vemurafenib 0.064 | [9] 0.055

EEF1D isoform 3 (UniProt P29692)
Sequence of UniProt P29692 (P29692 whole entry, looked up): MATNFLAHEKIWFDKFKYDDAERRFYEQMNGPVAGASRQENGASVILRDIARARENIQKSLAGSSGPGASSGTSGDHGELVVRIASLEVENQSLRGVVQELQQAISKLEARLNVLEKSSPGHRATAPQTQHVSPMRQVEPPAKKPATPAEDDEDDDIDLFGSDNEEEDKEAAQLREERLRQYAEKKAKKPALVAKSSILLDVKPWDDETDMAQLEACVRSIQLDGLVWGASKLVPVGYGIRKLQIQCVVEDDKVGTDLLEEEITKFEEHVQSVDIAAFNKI
inactive: [10] -0.27 | [4] 0.605 | [11] -0.674 | givinostat -0.236

DCAF4 (UniProt Q8WV16)
inactive: ralimetinib -0.026 | [2] -0.019 | [3] -0.042 | [12] 0.043 | [5] 0.03 | [6] 0.072 | Nexturastat A -0.132 | [11] -0.061

FAM135A (UniProt Q9P2D6)
Sequence of UniProt Q9P2D6 (Q9P2D6 whole entry, looked up): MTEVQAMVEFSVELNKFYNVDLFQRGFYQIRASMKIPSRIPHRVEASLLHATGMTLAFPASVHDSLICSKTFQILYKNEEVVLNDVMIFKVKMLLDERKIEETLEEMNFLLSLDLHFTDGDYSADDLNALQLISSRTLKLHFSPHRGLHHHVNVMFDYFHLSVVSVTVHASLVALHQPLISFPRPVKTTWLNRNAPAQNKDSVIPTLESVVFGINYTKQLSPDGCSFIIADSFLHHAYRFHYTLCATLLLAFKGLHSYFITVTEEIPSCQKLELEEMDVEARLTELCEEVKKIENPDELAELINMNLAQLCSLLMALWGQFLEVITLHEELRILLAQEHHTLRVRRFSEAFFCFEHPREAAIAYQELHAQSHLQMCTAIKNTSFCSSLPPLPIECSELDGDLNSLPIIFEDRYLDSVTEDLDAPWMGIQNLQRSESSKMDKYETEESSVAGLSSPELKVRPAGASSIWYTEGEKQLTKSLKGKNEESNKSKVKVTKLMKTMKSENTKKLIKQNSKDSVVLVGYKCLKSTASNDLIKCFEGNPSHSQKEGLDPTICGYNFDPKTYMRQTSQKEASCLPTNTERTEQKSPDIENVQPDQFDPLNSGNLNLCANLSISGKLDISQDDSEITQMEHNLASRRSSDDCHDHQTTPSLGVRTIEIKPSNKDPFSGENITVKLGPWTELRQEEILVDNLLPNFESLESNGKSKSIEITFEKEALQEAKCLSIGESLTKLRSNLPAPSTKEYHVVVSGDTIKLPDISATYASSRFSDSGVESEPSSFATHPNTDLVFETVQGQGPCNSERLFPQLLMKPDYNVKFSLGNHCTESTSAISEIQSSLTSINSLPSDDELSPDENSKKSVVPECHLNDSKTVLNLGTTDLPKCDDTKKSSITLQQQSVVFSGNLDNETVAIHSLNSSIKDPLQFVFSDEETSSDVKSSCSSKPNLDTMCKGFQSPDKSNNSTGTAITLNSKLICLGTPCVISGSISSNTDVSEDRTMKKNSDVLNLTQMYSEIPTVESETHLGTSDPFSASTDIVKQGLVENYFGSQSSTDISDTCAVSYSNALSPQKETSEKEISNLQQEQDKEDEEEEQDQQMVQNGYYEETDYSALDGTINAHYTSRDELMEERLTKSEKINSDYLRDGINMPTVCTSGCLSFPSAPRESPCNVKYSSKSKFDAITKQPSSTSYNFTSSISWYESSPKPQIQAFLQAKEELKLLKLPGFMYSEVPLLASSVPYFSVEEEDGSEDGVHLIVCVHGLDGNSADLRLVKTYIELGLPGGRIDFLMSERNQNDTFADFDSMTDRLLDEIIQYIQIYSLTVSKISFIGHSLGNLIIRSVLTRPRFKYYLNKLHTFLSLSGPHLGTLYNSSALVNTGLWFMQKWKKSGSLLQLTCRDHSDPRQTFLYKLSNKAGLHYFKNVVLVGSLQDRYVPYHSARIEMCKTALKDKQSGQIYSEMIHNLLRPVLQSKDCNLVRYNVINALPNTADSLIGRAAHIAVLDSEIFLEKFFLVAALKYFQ
active: Nexturastat A 0.5
inactive: [2] 0.009 | [10] 0.051 | [12] -0.002 | [5] -0.178 | vemurafenib -0.042 | givinostat 0.131

DLK1 (UniProt P80370)
inactive: IRAK-1-4 Inhibitor I 0.023 | [2] -0.034 | pinometostat 0.099 | [8] -0.033 | Nexturastat A -0.003 | vemurafenib -0.026

DNAH10 (UniProt Q8IVF4)
inactive: IRAK-1-4 Inhibitor I 0.004 | ibrutinib 0.018 | [2] -0.127 | [10] 0.162 | pinometostat -0.106 | [12] -0.154 | [4] -0.022 | [5] -0.034 | [8] -0.114 | Nexturastat A 0.434 | vemurafenib -0.067 | [11] -0.269 | givinostat 0.307 | barasertib 0.014

EEF2K (UniProt O00418)
Sequence of UniProt O00418 (O00418 whole entry, looked up): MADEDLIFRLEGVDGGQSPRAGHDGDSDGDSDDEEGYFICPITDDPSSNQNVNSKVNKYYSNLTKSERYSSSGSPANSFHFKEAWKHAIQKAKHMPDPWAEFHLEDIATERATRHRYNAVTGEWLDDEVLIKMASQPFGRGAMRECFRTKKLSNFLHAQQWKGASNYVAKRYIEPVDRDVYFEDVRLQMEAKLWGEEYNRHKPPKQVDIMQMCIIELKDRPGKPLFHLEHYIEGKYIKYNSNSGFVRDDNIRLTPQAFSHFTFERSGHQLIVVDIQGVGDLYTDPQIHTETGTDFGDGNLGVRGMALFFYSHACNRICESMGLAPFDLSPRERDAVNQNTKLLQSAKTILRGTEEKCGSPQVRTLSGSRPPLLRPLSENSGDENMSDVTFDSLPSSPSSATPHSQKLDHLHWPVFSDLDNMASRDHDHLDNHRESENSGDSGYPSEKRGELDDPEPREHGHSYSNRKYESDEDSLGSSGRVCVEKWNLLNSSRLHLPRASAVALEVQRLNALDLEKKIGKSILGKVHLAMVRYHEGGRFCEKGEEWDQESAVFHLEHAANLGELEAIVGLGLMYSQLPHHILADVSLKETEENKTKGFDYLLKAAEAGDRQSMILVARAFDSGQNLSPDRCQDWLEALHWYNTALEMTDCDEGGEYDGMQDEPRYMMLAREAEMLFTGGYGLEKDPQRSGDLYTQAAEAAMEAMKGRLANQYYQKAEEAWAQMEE
inactive: ralimetinib 0.126 | [2] -0.047 | [10] -0.245 | [3] 0.169 | [6] 0.006 | [7] 0.043 | Nexturastat A 0.201 | vemurafenib 0.089 | [9] 0.157 | [11] 0.15 | givinostat -0.041

ELAC1 (UniProt Q9H777)
Sequence of UniProt Q9H777 (Q9H777 whole entry, looked up): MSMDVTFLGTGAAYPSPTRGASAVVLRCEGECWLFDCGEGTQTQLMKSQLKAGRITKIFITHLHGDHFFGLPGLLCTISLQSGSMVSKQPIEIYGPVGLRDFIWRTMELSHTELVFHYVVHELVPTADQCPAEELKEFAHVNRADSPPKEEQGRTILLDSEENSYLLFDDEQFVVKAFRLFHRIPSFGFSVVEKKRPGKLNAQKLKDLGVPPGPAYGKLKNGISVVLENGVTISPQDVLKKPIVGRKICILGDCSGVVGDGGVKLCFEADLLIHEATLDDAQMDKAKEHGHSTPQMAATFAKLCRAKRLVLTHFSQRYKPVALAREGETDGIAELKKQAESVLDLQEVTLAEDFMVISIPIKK
inactive: IRAK-1-4 Inhibitor I 0.028 | [1] 0.027 | [2] 0.027 | [10] 0.116 | pinometostat -0.129 | [12] -0.01 | [5] 0.003 | [7] -0.051 | [8] -0.049 | Nexturastat A 0.011 | vemurafenib -0.017 | [9] 0.007 | givinostat -0.023

CTNNBL1 (UniProt Q8WYA6)
Sequence of UniProt Q8WYA6 (Q8WYA6 whole entry, looked up): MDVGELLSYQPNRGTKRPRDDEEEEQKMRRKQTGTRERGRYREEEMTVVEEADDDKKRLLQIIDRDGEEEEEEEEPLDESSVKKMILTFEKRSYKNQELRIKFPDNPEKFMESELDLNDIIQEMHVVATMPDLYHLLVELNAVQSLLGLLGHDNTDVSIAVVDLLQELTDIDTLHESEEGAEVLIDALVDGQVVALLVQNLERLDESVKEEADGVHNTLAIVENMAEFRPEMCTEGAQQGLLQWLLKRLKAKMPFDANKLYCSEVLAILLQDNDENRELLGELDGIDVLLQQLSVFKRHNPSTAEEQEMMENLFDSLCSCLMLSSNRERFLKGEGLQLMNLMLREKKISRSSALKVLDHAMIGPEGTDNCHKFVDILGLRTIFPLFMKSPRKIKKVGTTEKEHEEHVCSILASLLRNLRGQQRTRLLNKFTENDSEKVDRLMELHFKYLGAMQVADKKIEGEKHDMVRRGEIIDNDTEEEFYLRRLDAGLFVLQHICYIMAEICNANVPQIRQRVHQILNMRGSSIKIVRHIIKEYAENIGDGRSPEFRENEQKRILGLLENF
inactive: ibrutinib 0.046 | [7] 0.185 | vemurafenib -0.02 | [9] -0.166 | barasertib 0.012

DENND1A isoform 6 (UniProt Q8TEH3)
Sequence of UniProt Q8TEH3 (Q8TEH3 whole entry, looked up): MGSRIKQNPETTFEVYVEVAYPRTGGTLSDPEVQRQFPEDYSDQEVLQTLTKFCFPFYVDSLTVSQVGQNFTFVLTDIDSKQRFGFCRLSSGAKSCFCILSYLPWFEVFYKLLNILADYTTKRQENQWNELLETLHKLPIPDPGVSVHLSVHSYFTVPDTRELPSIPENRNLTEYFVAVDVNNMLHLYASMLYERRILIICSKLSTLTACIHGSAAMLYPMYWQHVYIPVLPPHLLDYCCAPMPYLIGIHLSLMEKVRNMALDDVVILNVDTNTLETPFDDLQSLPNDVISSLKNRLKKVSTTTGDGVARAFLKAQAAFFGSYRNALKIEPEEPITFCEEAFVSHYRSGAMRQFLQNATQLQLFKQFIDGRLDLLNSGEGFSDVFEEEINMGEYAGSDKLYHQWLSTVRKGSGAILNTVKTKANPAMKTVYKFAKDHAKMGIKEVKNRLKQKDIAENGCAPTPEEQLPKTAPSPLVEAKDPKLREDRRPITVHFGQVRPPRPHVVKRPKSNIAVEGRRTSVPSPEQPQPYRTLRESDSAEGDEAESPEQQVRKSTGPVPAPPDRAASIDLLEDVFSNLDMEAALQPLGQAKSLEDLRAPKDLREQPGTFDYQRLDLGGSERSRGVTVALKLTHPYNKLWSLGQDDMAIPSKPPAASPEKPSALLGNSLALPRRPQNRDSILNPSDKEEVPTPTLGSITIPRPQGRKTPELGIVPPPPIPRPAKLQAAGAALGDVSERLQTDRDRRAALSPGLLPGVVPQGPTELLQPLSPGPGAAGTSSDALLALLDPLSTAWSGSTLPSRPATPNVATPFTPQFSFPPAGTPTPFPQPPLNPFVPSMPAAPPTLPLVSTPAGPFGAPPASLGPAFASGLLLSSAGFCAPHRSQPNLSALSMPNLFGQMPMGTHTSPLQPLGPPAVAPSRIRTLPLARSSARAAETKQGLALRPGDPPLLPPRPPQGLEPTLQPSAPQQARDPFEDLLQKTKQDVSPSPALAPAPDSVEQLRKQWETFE
inactive: IRAK-1-4 Inhibitor I 0.121 | ibrutinib -0.003 | pinometostat -0.356 | [4] 0.113 | [7] 0.025 | [8] -0.009 | vemurafenib -0.119 | [9] 0.114 | barasertib 0.293

ELOVL5 isoform 2 (UniProt Q9NYP7)
inactive: ibrutinib -0.075 | [1] -0.032 | ralimetinib -0.058 | [2] -0.272 | [10] -0.348 | [3] -0.05 | [12] -0.027 | [4] 0.002 | [5] 0.079 | [6] 0.02 | [7] 0.002 | Nexturastat A -0.05 | vemurafenib 0.065 | [9] 0.03 | [11] -0.241 | givinostat -0.008 | barasertib 0.035

ENTPD7 (UniProt Q9NQZ7)
Sequence of UniProt Q9NQZ7 (Q9NQZ7 whole entry, looked up): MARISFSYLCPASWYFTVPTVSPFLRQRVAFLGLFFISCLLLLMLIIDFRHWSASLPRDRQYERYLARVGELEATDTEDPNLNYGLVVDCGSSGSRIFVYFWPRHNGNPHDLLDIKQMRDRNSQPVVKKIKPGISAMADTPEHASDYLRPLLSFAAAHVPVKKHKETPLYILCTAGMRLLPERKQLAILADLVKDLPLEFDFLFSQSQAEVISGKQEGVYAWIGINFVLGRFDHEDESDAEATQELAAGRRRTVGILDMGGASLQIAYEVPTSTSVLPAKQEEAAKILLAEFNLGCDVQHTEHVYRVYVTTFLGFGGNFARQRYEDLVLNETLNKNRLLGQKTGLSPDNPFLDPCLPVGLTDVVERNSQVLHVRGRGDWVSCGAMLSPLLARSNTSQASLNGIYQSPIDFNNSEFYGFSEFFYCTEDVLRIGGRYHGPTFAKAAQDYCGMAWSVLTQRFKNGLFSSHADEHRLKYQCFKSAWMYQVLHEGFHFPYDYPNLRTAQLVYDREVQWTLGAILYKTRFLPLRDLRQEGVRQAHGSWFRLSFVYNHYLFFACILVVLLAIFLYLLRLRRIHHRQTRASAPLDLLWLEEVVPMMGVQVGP
inactive: IRAK-1-4 Inhibitor I -0.146 | ibrutinib -0.013 | [2] 0.181 | [10] -0.043 | pinometostat -0.009 | [12] -0.022 | [4] -0.016 | [5] -0.033 | [7] 0.012 | [8] 0.142 | Nexturastat A 0.047 | [9] -0.1 | [11] -0.068 | givinostat 0 | barasertib -0.009

DENND10 (UniProt Q8TCE6)
inactive: ibrutinib 0.037 | [1] 0 | ralimetinib -0.003 | [2] -0.025 | [10] -0.119 | [3] 0.016 | [12] 0.059 | [4] -0.185 | [5] 0.022 | [6] 0.036 | [7] 0.029 | Nexturastat A -0.119 | vemurafenib -0.023 | [9] 0.01 | [11] -0.023 | givinostat 0.131 | barasertib 0.036
